Calls of active or inactive are those of the source. The call rests on the fitted dose curve; in most records, active means well fitted curve in the direction sought with a large enough effect in the repeat runs; inconclusive means weak or mixed curves; inactive means flat fitted curve, though single readings scatter. Non-standard residues stand in square brackets, D forms with d. Residues, ends and D or L forms follow the SMILES beside them. pGlu = O=C1CC[C@@H](C(=O)O)N1
experiment: qHTS assay to test for compound auto fluorescence at 590 nm (red) in HepG2 cells (AID 720674); settings: HepG2 autofluorescence, red 540/590 nm, 1 h; series mostly up to 46 µM; fluorescence, relative to Rose Bengal: at the top concentration
Summary of the method: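 We screened compounds on adherent HepG2 cells, incubating them for an hour at 37 C in 5% CO2 before reading emission at 590 nm under 540 nm excitation; values reflect equivalence to Rose Bengal sodium fluorescence.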
On the % scale 0 is the no-effect control and ±100 the full control effect.

SMILES	fluorescence, relative to Rose Bengal
COc1cc2c(cc1OC)[C@@H](c1ccccc1)CN(C)CC2	0.0024% (inactive)
CCC(Cc1c(I)cc(I)c(O)c1I)C(=O)O (stereo not drawn)	0.138% (inactive)
CC(=O)Oc1cccc(C(=O)O)c1OC(C)=O	0.0972% (inactive)
O=C(NNCS(=O)(=O)O)c1ccncc1	-0.133% (inactive)
CO/N=C(\C(=O)N[C@@H]1C(=O)N2C(C(=O)O)=C(CSC(=O)c3ccco3)CS[C@H]12)c1csc(N)n1	0.173% (inactive)
O=c1[nH]cnc2[nH]cc(CN3CCCCC3)c12	-0.0229% (inactive)
CO/N=C(\C(=O)N[C@@H]1C(=O)N2C(C(=O)OCOC(=O)C(C)(C)C)=C(/C=C\c3scnc3C)CS[C@H]12)c1csc(N)n1	0.029% (inactive)
CCCC(=O)O[C@]1(C(=O)COC(C)=O)CC[C@H]2[C@@H]3C[C@H](F)C4=CC(=O)C=C[C@]4(C)[C@@]3(F)[C@@H](O)C[C@@]21C	-0.0641% (inactive)
CCCc1ccc(C(=O)O)cc1	0.913% (inactive)
CC1(C)S[C@@H]2[C@H](NC(=O)C(C(=O)Oc3ccc4c(c3)CCC4)c3ccccc3)C(=O)N2[C@H]1C(=O)O (stereo partly drawn)	-0.136% (inactive)
CO[C@@]1(NC(=O)C2SC(=C(C(N)=O)C(=O)O)S2)C(=O)N2C(C(=O)O)=C(CSc3nnnn3C)CS[C@@H]21 (stereo partly drawn)	-0.278% [at 18.6 µM] (inactive)
O=C1CCC(=O)N1CO	0.0701% (inactive)
C[C@@H](O)[C@H]1C(=O)N2C(C(=O)[O-])=C(SC3Cn4cnc[n+]4C3)[C@H](C)[C@H]12 (stereo partly drawn)	0.0037% (inactive)
CC(C)[C@@H]1CC[C@@H](C)C[C@H]1OC(=O)c1ccccc1O	0.457% (inactive)
N#Cc1ccc2c(c1)N(CCCN1CCC(O)CC1)c1ccccc1S2	0.52% (inactive)
CO[C@H]1C[C@H](O[C@H]2[C@H](C)[C@@H](O[C@@H]3O[C@H](C)C[C@H](N(C)C)[C@H]3OC(C)=O)[C@@H](C)C[C@]3(CO3)C(=O)[C@H](C)[C@@H](OC(C)=O)[C@@H](C)[C@@H](C)OC(=O)[C@@H]2C)O[C@@H](C)[C@@H]1OC(C)=O	0.751% [at 18.6 µM] (inactive)
C[C@]12CC[C@@H]3c4ccc(OS(=O)(=O)O)cc4CC[C@H]3[C@@H]1CCC2=O	0.174% (inactive)
Nc1nc2c(c(=O)[nH]1)N(C=O)C(CNc1ccc(C(=O)N[C@@H](CCC(=O)O)C(=O)O)cc1)CN2 (stereo partly drawn)	-0.663% [at 18.6 µM] (inactive)
C/C=C(/CC[C@@H](C)[C@H]1CC[C@H]2C3=CC[C@H]4[C@H](C)[C@@H](O)CC[C@]4(C)[C@H]3CC[C@]12C)C(C)C	-0.265% (inactive)
OC[C@H]1O[C@@H](n2cnc3c2NC=NC[C@H]3O)C[C@@H]1O	-0.0191% (inactive)

SMILES	fluorescence, relative to Rose Bengal
O=C(O)c1nc(=O)[nH]c(=O)[nH]1	-0.0126% (inactive)
C=CCSSSCC=C	-0.335% (inactive)
CS(=O)(=O)Nc1cc2occ(NC=O)c(=O)c2cc1Oc1ccccc1	0.163% (inactive)
CC(C(=O)O)c1ccc(C2CCCCC2)c2ccccc12 (stereo not drawn)	-0.0108% (inactive)
CC[C@H](C)[C@H](NC(=O)[C@H](Cc1ccccc1)NC(=O)[C@H](C)NC(=O)[C@H](CC(=O)O)NC(=O)[C@H](CCCCN)NC(=O)[C@H](CO)NC(=O)[C@@H]1CCCN1C(=O)[C@@H]1CCC(=O)N1)C(=O)NCC(=O)N[C@@H](CC(C)C)C(=O)N[C@@H](CCSC)C(N)=O ([pGlu]PSKDAFIGLM-NH2)	-0.0261% (inactive)
Cc1cccc(C)c1NC(=O)NC1=CCCN1C	-0.813% (inactive)
Cn1cc(NC(=O)c2cc(NC(=O)c3cc(NC=O)cn3C)cn2C)cc1C(=O)NCCC(=N)N	-0.0129% (inactive)
CCCCCCCCCCCCCCCC(=O)O[C@@H]1[C@@H](O)[C@@H](O)[C@@H]([C@H](NC(=O)[C@@H]2C[C@@H](CCC)CN2C)[C@H](C)Cl)O[C@@H]1SC	0.0926% (inactive)
Cc1cccc(Nc2ncccc2C(=O)O)c1C	-0.209% (inactive)
NCCCNCCCCNC(=O)C(O)NC(=O)CCCCCCN=C(N)N (stereo not drawn)	0.213% (inactive)
CC1(C)C2CC[C@]3(C)[C@H](C(=O)C=C4[C@@H]5C[C@@](C)(C(=O)O)CC[C@]5(C)CC[C@]43C)[C@@]2(C)CC[C@@H]1O[C@H]1O[C@H](C(=O)O)[C@@H](O)[C@H](O)[C@H]1O[C@@H]1O[C@H](C(=O)O)[C@@H](O)[C@H](O)[C@H]1O (stereo partly drawn)	-0.0161% (inactive)
CN1c2c(nc(N)[nH]c2=O)NCC1CNc1ccc(C(=O)NC(CCC(=O)O)C(=O)O)cc1 (stereo not drawn)	0.0353% (inactive)
Oc1cc(O)cc(O)c1	0.0928% (inactive)
NC(=O)OCC(O)COc1ccc(Cl)cc1 (stereo not drawn)	0.201% [at 18.6 µM] (inactive)
O=C1NC(=O)[C@H]2[C@@H]1[C@@H]1C=C[C@H]2C1	0.242% (inactive)
CC(C)[C@H](N)C(=O)OCC(CO)OCn1cnc2c(=O)[nH]c(N)nc21 (stereo partly drawn)	0.0236% (inactive)
Cc1ncc(C[n+]2csc(CCOP(=O)(O)OP(=O)(O)O)c2C)c(N)n1	-0.732% (inactive)
NCCCC[C@H](N)C(=O)O	-0.749% (inactive)
CNCC(O)c1ccc(OC(=O)C(C)(C)C)c(OC(=O)C(C)(C)C)c1 (stereo not drawn)	-0.179% [at 18.6 µM] (inactive)

experiment: qHTS assay to test for compound auto fluorescence at 535 nm (green) in HepG2 cells (AID 720675); settings: green autofluorescence 485/535 nm, 1 h; series mostly up to 46 µM; fluorescence, % of fluorescein control: at the top concentration

SMILES	fluorescence, % of fluorescein control
COc1cc2c(cc1OC)[C@@H](c1ccccc1)CN(C)CC2	-0.0503% (inactive)
CCC(Cc1c(I)cc(I)c(O)c1I)C(=O)O (stereo not drawn)	-0.253% (inactive)
CC(=O)Oc1cccc(C(=O)O)c1OC(C)=O	0.107% (inactive)
O=C(NNCS(=O)(=O)O)c1ccncc1	-0.0226% (inactive)
CO/N=C(\C(=O)N[C@@H]1C(=O)N2C(C(=O)O)=C(CSC(=O)c3ccco3)CS[C@H]12)c1csc(N)n1	0.0315% (inactive)
O=c1[nH]cnc2[nH]cc(CN3CCCCC3)c12	-0.0821% (inactive)
CO/N=C(\C(=O)N[C@@H]1C(=O)N2C(C(=O)OCOC(=O)C(C)(C)C)=C(/C=C\c3scnc3C)CS[C@H]12)c1csc(N)n1	-0.0671% (inactive)
CCCC(=O)O[C@]1(C(=O)COC(C)=O)CC[C@H]2[C@@H]3C[C@H](F)C4=CC(=O)C=C[C@]4(C)[C@@]3(F)[C@@H](O)C[C@@]21C	0.0113% (inactive)
CCCc1ccc(C(=O)O)cc1	-0.0071% (inactive)
CC1(C)S[C@@H]2[C@H](NC(=O)C(C(=O)Oc3ccc4c(c3)CCC4)c3ccccc3)C(=O)N2[C@H]1C(=O)O (stereo partly drawn)	-0.0509% (inactive)
CO[C@@]1(NC(=O)C2SC(=C(C(N)=O)C(=O)O)S2)C(=O)N2C(C(=O)O)=C(CSc3nnnn3C)CS[C@@H]21 (stereo partly drawn)	0.0349% [at 18.6 µM] (inactive)
O=C1CCC(=O)N1CO	0.0092% (inactive)
C[C@@H](O)[C@H]1C(=O)N2C(C(=O)[O-])=C(SC3Cn4cnc[n+]4C3)[C@H](C)[C@H]12 (stereo partly drawn)	0.0013% (inactive)
CC(C)[C@@H]1CC[C@@H](C)C[C@H]1OC(=O)c1ccccc1O	-0.13% (inactive)
N#Cc1ccc2c(c1)N(CCCN1CCC(O)CC1)c1ccccc1S2	0.0573% (inactive)
CO[C@H]1C[C@H](O[C@H]2[C@H](C)[C@@H](O[C@@H]3O[C@H](C)C[C@H](N(C)C)[C@H]3OC(C)=O)[C@@H](C)C[C@]3(CO3)C(=O)[C@H](C)[C@@H](OC(C)=O)[C@@H](C)[C@@H](C)OC(=O)[C@@H]2C)O[C@@H](C)[C@@H]1OC(C)=O	-0.0684% [at 18.6 µM] (inactive)
C[C@]12CC[C@@H]3c4ccc(OS(=O)(=O)O)cc4CC[C@H]3[C@@H]1CCC2=O	0.0766% (inactive)
Nc1nc2c(c(=O)[nH]1)N(C=O)C(CNc1ccc(C(=O)N[C@@H](CCC(=O)O)C(=O)O)cc1)CN2 (stereo partly drawn)	-0.112% [at 18.6 µM] (inactive)
C/C=C(/CC[C@@H](C)[C@H]1CC[C@H]2C3=CC[C@H]4[C@H](C)[C@@H](O)CC[C@]4(C)[C@H]3CC[C@]12C)C(C)C	0.163% (inactive)
OC[C@H]1O[C@@H](n2cnc3c2NC=NC[C@H]3O)C[C@@H]1O	0.141% (inactive)

SMILES	fluorescence, % of fluorescein control
O=C(O)c1nc(=O)[nH]c(=O)[nH]1	0.0416% (inactive)
C=CCSSSCC=C	-0.0565% (inactive)
CS(=O)(=O)Nc1cc2occ(NC=O)c(=O)c2cc1Oc1ccccc1	-0.0119% (inactive)
CC(C(=O)O)c1ccc(C2CCCCC2)c2ccccc12 (stereo not drawn)	0.0745% (inactive)
CC[C@H](C)[C@H](NC(=O)[C@H](Cc1ccccc1)NC(=O)[C@H](C)NC(=O)[C@H](CC(=O)O)NC(=O)[C@H](CCCCN)NC(=O)[C@H](CO)NC(=O)[C@@H]1CCCN1C(=O)[C@@H]1CCC(=O)N1)C(=O)NCC(=O)N[C@@H](CC(C)C)C(=O)N[C@@H](CCSC)C(N)=O ([pGlu]PSKDAFIGLM-NH2)	-0.0775% (inactive)
Cc1cccc(C)c1NC(=O)NC1=CCCN1C	-0.0058% (inactive)
Cn1cc(NC(=O)c2cc(NC(=O)c3cc(NC=O)cn3C)cn2C)cc1C(=O)NCCC(=N)N	-0.227% (inactive)
CCCCCCCCCCCCCCCC(=O)O[C@@H]1[C@@H](O)[C@@H](O)[C@@H]([C@H](NC(=O)[C@@H]2C[C@@H](CCC)CN2C)[C@H](C)Cl)O[C@@H]1SC	-0.0076% (inactive)
Cc1cccc(Nc2ncccc2C(=O)O)c1C	-0.118% (inactive)
NCCCNCCCCNC(=O)C(O)NC(=O)CCCCCCN=C(N)N (stereo not drawn)	0.0298% (inactive)
CC1(C)C2CC[C@]3(C)[C@H](C(=O)C=C4[C@@H]5C[C@@](C)(C(=O)O)CC[C@]5(C)CC[C@]43C)[C@@]2(C)CC[C@@H]1O[C@H]1O[C@H](C(=O)O)[C@@H](O)[C@H](O)[C@H]1O[C@@H]1O[C@H](C(=O)O)[C@@H](O)[C@H](O)[C@H]1O (stereo partly drawn)	0.152% (inactive)
CN1c2c(nc(N)[nH]c2=O)NCC1CNc1ccc(C(=O)NC(CCC(=O)O)C(=O)O)cc1 (stereo not drawn)	0.239% (inactive)
Oc1cc(O)cc(O)c1	0.114% (inactive)
NC(=O)OCC(O)COc1ccc(Cl)cc1 (stereo not drawn)	-0.154% [at 18.6 µM] (inactive)
O=C1NC(=O)[C@H]2[C@@H]1[C@@H]1C=C[C@H]2C1	0.0743% (inactive)
CC(C)[C@H](N)C(=O)OCC(CO)OCn1cnc2c(=O)[nH]c(N)nc21 (stereo partly drawn)	-0.0442% (inactive)
Cc1ncc(C[n+]2csc(CCOP(=O)(O)OP(=O)(O)O)c2C)c(N)n1	0.0207% (inactive)
NCCCC[C@H](N)C(=O)O	-0.0044% (inactive)
CNCC(O)c1ccc(OC(=O)C(C)(C)C)c(OC(=O)C(C)(C)C)c1 (stereo not drawn)	0.0129% [at 18.6 µM] (inactive)

Source: PubChem BioAssay (Tox21)
